# In article PMC5515408, “Sequence-specific DNA binding by MYC/MAX to low-affinity non-E-box motifs”:
# Whole data set: some 4,500 sequences, median “log2 normalized fluorescence” near -0.34, cut for the highest 2% near 3.3. This is one part of a sample in which the highest values are shown more often than they occur.
# Molecular target: MAX:MAX (p21) (human, UniProt P61244-2 1-151)
# Test: protein-binding microarray (anti-MAX antibody); PBM: 15 mM Tris-HCl pH 7.5, 100 mM KCl, 0.075% NP40, 7.5 mM beta-mercaptoethanol, 375 ng/ul BSA, 8 ng/ul poly(dA-dT):(dA-dT), 550 ng complex, 60 min, room tempe; high values mean tight binding
# Conditions: protein: recombinant; tags: 6xHis; chain copies: 2; label: 3' end of printed strand (linker) attached to glass slide; dsDNA, one strand shown
# In short: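 Binding is reported as log2 normalized fluorescence. Recombinant His-tagged human MYC:MAX or MAX:MAX dimers expressed in E. coli (550 ng) were incubated with a custom Agilent glass array for 60 min at room temperature in Tris-KCl buffer, pH 7.5, containing NP40, BSA and poly(dA-dT) competitor. The array carried ~5000 unique 12-nt sequences, each spotted in triplicate and made double-stranded by primer extension, and bound protein was detected with anti-MAX and secondary antibodies and scanned at 543 nm.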
# Sequence of MAX:MAX (p21) (P61244 other isoform, or with tags, fused parts or gaps): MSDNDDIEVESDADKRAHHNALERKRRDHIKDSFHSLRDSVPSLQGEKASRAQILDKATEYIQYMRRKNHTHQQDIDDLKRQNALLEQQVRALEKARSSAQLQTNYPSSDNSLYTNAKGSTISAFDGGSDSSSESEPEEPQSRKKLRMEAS
row,Sequence,binding signal
1,CCGGCGGACACGTGGTATTAATAGCTAAGATTACTATATCGACG,3.33 log2 normalized fluorescence
2,CCGGCTGACACGTGCGTTTAATAGCTAAGATTACTATATCGACG,3.25 log2 normalized fluorescence
3,CCGGCTTACACGTGATATTAATAGCTAAGATTACTATATCGACG,3.31 log2 normalized fluorescence
4,CCGGCTGAATGACCGTATTAATAGCTAAGATTACTATATCGACG,0.107 log2 normalized fluorescence
5,CCGGCTGACCGGTAGTATTAATAGCTAAGATTACTATATCGACG,-0.573 log2 normalized fluorescence
6,CCGGCGGGCACGTGGTCTTAATAGCTAAGATTACTATATCGACG,3.13 log2 normalized fluorescence
7,CCGGCTTTCACGTGGTATTAATAGCTAAGATTACTATATCGACG,3.41 log2 normalized fluorescence
8,CCGGCTGAGCATTTGTATTAATAGCTAAGATTACTATATCGACG,-0.22 log2 normalized fluorescence
9,CCGGCTACTACGTGGTATTAATAGCTAAGATTACTATATCGACG,1.83 log2 normalized fluorescence
10,CCGGCTTACACGTGGTCTTAATAGCTAAGATTACTATATCGACG,3.19 log2 normalized fluorescence
11,CCGGCTGATTCAAGGTATTAATAGCTAAGATTACTATATCGACG,-0.736 log2 normalized fluorescence
12,CCGGCTGCGACGTGGTATTAATAGCTAAGATTACTATATCGACG,2.27 log2 normalized fluorescence
13,CCGGCTCAGACGTGGTATTAATAGCTAAGATTACTATATCGACG,1.39 log2 normalized fluorescence
14,CCGGCGAACACGTGGTATTAATAGCTAAGATTACTATATCGACG,3.34 log2 normalized fluorescence
15,CCGGCTGACACGTGGGTTTAATAGCTAAGATTACTATATCGACG,3.39 log2 normalized fluorescence
16,CCGGCTTTCACTTGGTATTAATAGCTAAGATTACTATATCGACG,-0.636 log2 normalized fluorescence
17,CCGGCCTGCACGTGGTATTAATAGCTAAGATTACTATATCGACG,3.26 log2 normalized fluorescence
18,CCGGCTGAAGGCAAGTATTAATAGCTAAGATTACTATATCGACG,-0.39 log2 normalized fluorescence
19,CCGGCGACCACGTGGTATTAATAGCTAAGATTACTATATCGACG,3.3 log2 normalized fluorescence

row,Sequence,binding signal
1,CCGGCGGTCACGTGGTATTAATAGCTAAGATTACTATATCGACG,3.37 log2 normalized fluorescence
2,CCGGCTGAAGGCGCGTATTAATAGCTAAGATTACTATATCGACG,-0.33 log2 normalized fluorescence
3,CCGGCCGCCACGTGGTATTAATAGCTAAGATTACTATATCGACG,3.32 log2 normalized fluorescence
4,CCGGCTGACATAGCGTATTAATAGCTAAGATTACTATATCGACG,-0.366 log2 normalized fluorescence
5,CCGGCTGACAACACGTATTAATAGCTAAGATTACTATATCGACG,0.856 log2 normalized fluorescence
6,CCGGCTGACACATGGTTTTAATAGCTAAGATTACTATATCGACG,3.37 log2 normalized fluorescence
7,CCGGCTCACACGTGGGCTTAATAGCTAAGATTACTATATCGACG,3.27 log2 normalized fluorescence
8,CCGGCTGAGGAACCGTATTAATAGCTAAGATTACTATATCGACG,-0.709 log2 normalized fluorescence
9,CCGGCAAACACGTAGTATTAATAGCTAAGATTACTATATCGACG,2.6 log2 normalized fluorescence
10,CCGGCTGACACGTGACCTTAATAGCTAAGATTACTATATCGACG,3.18 log2 normalized fluorescence
11,CCGGCCGACATGTGGTGTTAATAGCTAAGATTACTATATCGACG,3.43 log2 normalized fluorescence
12,CCGGCTGAGACGCCGTATTAATAGCTAAGATTACTATATCGACG,-0.749 log2 normalized fluorescence
13,CCGGCGTGCACGTGGTATTAATAGCTAAGATTACTATATCGACG,3.47 log2 normalized fluorescence
14,CCGGCTGACACGTGGTTTTAATAGCTAAGATTACTATATCGACG,3.37 log2 normalized fluorescence
15,CCGGCACGCACGTGGTATTAATAGCTAAGATTACTATATCGACG,3.29 log2 normalized fluorescence
16,CCGGCTGATGTTGAGTATTAATAGCTAAGATTACTATATCGACG,-0.163 log2 normalized fluorescence
17,CCGGCTGACATTTGGTGTTAATAGCTAAGATTACTATATCGACG,-0.316 log2 normalized fluorescence
18,CCGGCTGATAAGTGGTATTAATAGCTAAGATTACTATATCGACG,-0.651 log2 normalized fluorescence
19,CCGGCTTACGCGTGGTATTAATAGCTAAGATTACTATATCGACG,3.27 log2 normalized fluorescence

row,Sequence,binding signal
1,CCGGCAGACACGTGTTATTAATAGCTAAGATTACTATATCGACG,3.42 log2 normalized fluorescence
2,CCGGCGGGCACGTGGTATTAATAGCTAAGATTACTATATCGACG,3.35 log2 normalized fluorescence
3,CCGGCTAACACGTGGTATTAATAGCTAAGATTACTATATCGACG,3.45 log2 normalized fluorescence
4,CCGGCTGACCCATGGTATTAATAGCTAAGATTACTATATCGACG,2.08 log2 normalized fluorescence
5,CCGGCTGACCGTGTGTATTAATAGCTAAGATTACTATATCGACG,1.49 log2 normalized fluorescence
6,CCGGCTGAAAAACCGTATTAATAGCTAAGATTACTATATCGACG,-0.672 log2 normalized fluorescence
7,CCGGCTGACCGCGTGTATTAATAGCTAAGATTACTATATCGACG,3.4 log2 normalized fluorescence
8,CCGGCGGACACGTGCTATTAATAGCTAAGATTACTATATCGACG,3.15 log2 normalized fluorescence
9,CCGGCTGACATCCCGTATTAATAGCTAAGATTACTATATCGACG,0.192 log2 normalized fluorescence
10,CCGGCTGGCGCATGGTATTAATAGCTAAGATTACTATATCGACG,3.17 log2 normalized fluorescence
11,CCGGCCCACACGTGGTATTAATAGCTAAGATTACTATATCGACG,2.95 log2 normalized fluorescence
12,CCGGCTGCCACGTGGTATTAATAGCTAAGATTACTATATCGACG,3.42 log2 normalized fluorescence
13,CCGGCTGACACGTGGAGTTAATAGCTAAGATTACTATATCGACG,2.99 log2 normalized fluorescence
14,CCGGCTGACACGTGTAATTAATAGCTAAGATTACTATATCGACG,3.24 log2 normalized fluorescence
15,CCGGCTGACACGTGAGATTAATAGCTAAGATTACTATATCGACG,3.29 log2 normalized fluorescence
16,CCGGCTAGCACGTGGCATTAATAGCTAAGATTACTATATCGACG,3.24 log2 normalized fluorescence
17,CCGGCTGACACGGGTTTTTAATAGCTAAGATTACTATATCGACG,2.09 log2 normalized fluorescence
18,CCGGCTGACACGTGTTTTTAATAGCTAAGATTACTATATCGACG,3.34 log2 normalized fluorescence
